Values joined by “and” are separate entries in the source; they are usually repeats but may differ in a detail not shown here. Equal values may be shown once. Active and inactive are the calls of the source. The calls were made as follows: active = hit-call score of the fitted dose curve at least 0.9, where 1 is the maximum; inactive = score below 0.9.

The assay relates to NCBI gene 447152. The assay can be described thus: CCTE_GLTED_xIYD: CCTE's Xenopus Iodotyrosine Deiodinase (xIYD) Inhibition Assay, Great Lakes Toxicology and Ecology Division (GLTED) Lab. Here is the method: CCTE_GLTED_xIYD is a cell-free, single-readout assay that uses Xenopus (frog) iodotyrosine deiodinase (xIYD) enzyme from liver microsomes. Assay is based on iodide release measured by the Sandell-Kolthoff method and is run in 96-well plate format with assay plates run in triplicate (n=3) with measurements taken at 3 hours after chemical dosing. Platewise-normalization was used based on positive control (3-Nitro-L-tyrosine, MNT) and negative/solvent controls (DMSO, NaOH).CCTE_GLTED_xIYD is the assay component measured from the CCTE_GLTED_xIYD assay. It measures substrate involved in regulation of catalytic activity using spectrophotometry. The assay measures the deiodination activity of Xenopus (frog) IYD on the substrate monoiodotyrosine (MIT). After 3h incubation of substrate, enzyme, and test chemical, the components are applied to a 96-well Dowex column. Free iodide is not retained by the column and is separated from interfering assay components. The free iodide is measured by the Sandell-Kolthoff reaction in which the rate of reduction of cerium (Ce+4 to Ce+3) by arsenic (As+3 to As+5) is increased by the presence of iodide. This is observed as the loss of yellow color in the reaction and the quantified by the change in absorbance at 420 nm. The change in reaction rate is proportional to the amount of iodide present.Data from the assay component CCTE_GLTED_xIYD was analyzed at the assay endpoint CCTE_GLTED_xIYD in the positive analysis fitting direction relative to DMSO as the negative control and baseline of activity. Using a type of enzyme reporter, loss-of-signal activity can be used to understand iodotyrosine deiodinase activity. To generalize the intended target to other relatable targets, this assay endpoint is annotated to the 'dehalogenase' intended target family, where the subfamily is 'iodotyrosine deiodinase'.
Human transthyretin (TTR) assay, developed at Great Lakes Toxicology and Ecology Division (GLTED) within the EPA's Center for Computational Toxicology and Exposure (CCTE), is designed to test the chemicals' ability to displace T4 from the TTR protein. TTR (0.125uM) is incubated in presence of test chemical for 2 hours during which disrupting chemicals displace ANSA from the TTR protein. Results read fluorescence at 380 excitation and 475 emission.
In the case of `NS(=O)(=O)C(F)(F)C(F)(F)C(F)(F)C(F)(F)C(F)(F)C(F)(F)C(F)(F)C(F)(F)F`, the AC50 is 61.2 µM (active).
The figure for `O=S(=O)(O)C(F)(F)C(F)(F)C(F)(F)C(F)(F)C(F)(F)C(F)(F)C(F)(F)C(F)(F)F` is 36.4 µM (active) and 27.5 µM (active); for `O=C(O)C(F)(F)C(F)(F)C(F)(F)C(F)(F)C(F)(F)C(F)(F)C(F)(F)C(F)(F)F` it is 39.2 µM (active).
The figure for `O=C(O)C(F)(F)C(F)(F)C(F)(F)C(F)(F)C(F)(F)C(F)(F)C(F)(F)C(F)(F)C(F)(F)F` is 73.7 µM (active).
The value for `O=C(O)C(F)(F)C(F)(F)C(F)(F)C(F)(F)C(F)(F)C(F)(F)C(F)(F)C(F)(F)C(F)(F)C(F)(F)F` was 35.9 µM (active).

One may read the AC50 as the concentration at which the activity in the assay is half-maximal.

Values taken from PubChem BioAssay AID2284323 (EPA ToxCast).
